Laboratory results reported in PubChem BioAssay AID1981 (Southern Research Specialized Biocontainment Screening …, 2009).
Out of some 2,200 compounds screened, about 480 (22%) were called active. These entries were drawn from the full list. Results with a measured potency or affinity are listed apart. Unmarked numbers belong to inactive results. The rule behind the calls is not given here.

Test: S. Typhimurium GFP fluorescence dose response in modified counterscreen for PhoP regulon inhibitor project (AID 1981);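 note: 0% = induced DMSO wells and 100% = uninduced wells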
Details: 4 h; series mostly up to 150 µM; inhibition: at the top concentration

Point of comparison: `CCCCn1nnnc1NCc1cc(OC)c(OC)cc1OC`, “inhibition” value -11.7%. Against it:
- COc1ccc(C2=C(Nc3ccc(C)cc3)c3ccccc3C2=O)cc1 — higher, -11%
- O=c1c(Cl)c(Cl)cnn1Cc1ccccc1Cl — lower, -13.2%
- N=c1sccn1CC(=O)Nc1ccccc1Oc1ccccc1 — higher, 0.14%
- CC(=O)N1CCC(N(CCN2CCOCC2)C(=S)Nc2cccc(C)c2C)CC1 — higher, -5.55%
- CCCNC(=O)COC(=O)CCC(=O)c1ccc(F)cc1 — higher, -6.56%
- NC(=NCc1ccc2c(c1)OCO2)NC(=O)c1ccccc1 — higher, 19.6%
- O=C(CN1CCCCC1)Nc1cccc2c1OCO2 — higher, -3.16%
- O=C(Nc1ccc2oc(-c3ccc(Cl)c(Cl)c3)nc2c1)c1ncn[nH]1 — lower, -19.4%
- CCOC(=O)C1=C(C)Nc2nc3ccccc3n2C1c1cccs1 (centres undefined) — higher, -8.32%
- COc1ccc(-c2nc3ccccc3c(=O)n2-c2nccs2)cc1 — higher, -6.63%
- Brc1cccc(CNc2nc3ccccc3n2CCN2CCCCC2)c1 — lower, -11.9%
- CC(=O)N1C(=O)C2(C(C#N)=C(N)Oc3c2c(C)nn3-c2ccccc2)c2ccccc21 (centres undefined) — higher, 6.5%
- CCCCn1cnc2c(cnn2-c2ccc(F)cc2)c1=O — higher, 0.9%
- CC(NC(=O)C1(C)CC1(Br)Br)C(C)(C)C (centres undefined) — lower, -18%
- Cc1ccc(C(=O)NNc2c3ccccc3nc3ccccc23)cc1 — higher, 7.58%
- Cc1ccc(C(=O)C(OC(=O)COc2ccccc2C)c2ccccc2)cc1 (centres undefined) — higher, -5.2%
- O=C(NCCc1ccccc1)c1ccc2nc(-c3ccco3)c(-c3ccco3)nc2c1 — lower, -41.8%
- C=CCOc1ccccc1CNCCCN1CCOCC1 — higher, 2.89%
- O=c1[nH]c(NCc2ccco2)nnc1Cc1ccccc1Cl — higher, 1.24%
- Nc1cc(N)cc(-c2nc3ccccc3[nH]2)c1 — lower, -19%
- O=C(NNc1c2ccccc2nc2ccccc12)c1cccc(O)c1 — higher, 17.3%
- COc1ccc(S(=O)(=O)n2nc(OC(=O)c3cccs3)cc2N)cc1 — higher, 1.62%
- CC(=O)C1=C(C)NC(SCSc2ccccc2)=C(C#N)C1c1cccnc1 (centres undefined) — lower, -17.3%
- S=C(Nc1ccc(Cl)c(Cl)c1)N1CCOCC1 — higher, 4.16%
- COC(=O)CCC(=O)Nc1ccc(Cl)c(Cl)c1 — higher, 12.8%
- CCC(Sc1ncccc1C(=O)OC(C)C)C(=O)N1CCOCC1 (centres undefined) — lower, -15.1%
- O=C(CSc1ccc2c(c1)OCCO2)NCCc1ccc(Cl)cc1Cl — higher, -4.24%
- CCOC(=O)/C(=C/C=C/c1ccccc1)NC(=O)c1ccccc1 — higher, -1.59%
- Cc1[nH]c2ccccc2c1/C=N/O — higher, 8.32%
- COc1ccc2[nH]c(S(=O)Cc3ncc(C)c(OC)c3C)nc2c1 (centres undefined) — lower, -29.2%
- Oc1ccc(-c2n[nH]c(=S)n2-c2ccc3c(c2)OCCO3)c(O)c1 — lower, -23.8%
- Cc1ccc(Nc2nc(CSc3nnc(-c4cccnc4)n3-c3ccccc3F)cs2)cc1 — higher, -4.68%
- COc1ccc(OC)c(S(=O)(=O)N(C)CC(=O)N2CCc3ccccc3C2)c1 — higher, 0.16%
- COc1cc(C)nc(Nc2nc(C)c(C(C)=O)s2)n1 — lower, -13.1%
- COC(OC)c1nc(SCC(=O)Nc2cccc(Cl)c2)ncc1C(=O)O — higher, 12.7%
- CCN(CC)c1ccc(/C=N/NC(=S)NCc2ccccc2)c(O)c1 — higher, 7.11%
- CN(c1cccc(Cl)c1)S(=O)(=O)c1cccc(C(=O)Nc2nc3ccccc3[nH]2)c1 — higher, 2.87%
- C(=C\c1ccccc1)/C=N/Nc1nc2ccccc2[nH]1 — higher, 5.88%
- C#CCn1cc(/C=N/Nc2nc3ccccc3[nH]2)c2ccccc21 — higher, 29.9%
- CN1CCN(S(=O)(=O)c2ccc(-c3ccccc3)cc2)CC1 — higher, -2.63%
- COc1ccc(C2=Nc3cccc4cccc(c34)N2)cc1 — higher, 23.4%
- Cc1ccc(CNC(=O)c2cccc(S(C)(=O)=O)c2)cc1 — lower, -12.3%
- COc1ccc(-c2nnc(SCC(=O)NCc3ccco3)o2)cc1 — lower, -15.1%
- Cc1ccc(S(=O)(=O)NCCC(=O)OCn2nnc3ccccc3c2=O)cc1 — higher, -6.39%
- CN1/C(=C/C2CC(=O)N(c3cccc4ccccc34)C2=O)C(C)(C)c2ccccc21 (centres undefined) — higher, 33%
- CN1/C(=C/C=N/NC(=O)c2ccc([N+](=O)[O-])cc2)C(C)(C)c2ccccc21 — higher, 14.1%
- COC(=O)c1cc(C#N)c(Oc2cccc(C)c2C)nc1C — higher, -3.13%
- Cc1c(/C=C/C(=O)c2ccccc2)cnn1C — lower, -23.1%
- O=C1c2ccccc2C2=Nc3ccccc3SC(c3cccc(F)c3)C12 (centres undefined) — higher, 32.5%
- Cn1c(N)c(C(=O)COC(=O)C2CCCCC2)c(=O)n(C)c1=O — lower, -19.5%
- COc1ccccc1NCCC(=O)OCC(=O)NC1CCCCCC1 — higher, 3.79%
- O=c1c2ccccc2nc(-c2ccco2)n1-c1nccs1 — higher, -7.28%
- CNc1nc(Sc2ccccc2)cc(C(F)(F)F)n1 — higher, -5.48%
- CC(=O)Nc1c(C#N)c(C(C)(C)C)cn1C — higher, -1.78%
- CCOC(=O)c1ccc(N2CCN(c3ccc(F)cc3)CC2)c(NC(=O)Nc2cccc(OC)c2)c1 — higher, -2.83%
- COc1ccccc1-c1c(C#N)c(N)nc2c1CCc1ccccc1-2 — lower, -21.4%
- CCOC(=O)CSc1nc2c(sc(=S)n2-c2ccccc2)c(=O)n1-c1ccc(OC)cc1OC — higher, -4.8%
- CCOC(=O)Cc1ccc2sc(-c3ccccc3)nc2c1 — higher, -0.11%
- Cc1ccc2cc(C(=O)O)c(C)nc2c1 — higher, -3.21%
- N/C(=N\OC(=O)Nc1ccc(Cl)cc1)c1ncc(C(F)(F)F)cc1Cl — higher, -5%
- COc1cccc(C=NCC(C)N=Cc2cccc(OC)c2O)c1O (centres undefined) — higher, 23.7%
- N#C/C(=C\c1ccc(F)c(F)c1)C(=O)NC1CCCCC1 — higher, -10%
- N#CC(C#N)=c1ccc2c(c1)NC1(CCCCC1)N=2 — higher, 8.18%
- CCCCCCCSc1cc(OC)c(CCN(C)C)cc1OC — higher, 15.5%
- COc1ccccc1NS(=O)(=O)c1cc(NC(=S)Nc2cc(C)cc(C)c2)ccc1Cl — lower, -31.4%
- COc1ccc(CCNC(=O)c2ccc(CN3CCOCC3)cc2)cc1 — higher, -9.72%
- CN(C(=S)Nc1ccc(Oc2ccccc2)cc1)c1ccc(O)cc1 — lower, -27.1%
- O=S(=O)(c1ccccc1)N(CC(O)Cn1c2ccccc2c2ccccc21)c1ccccc1 (centres undefined) — higher, -9.4%
- OCCN(CCO)CC(O)Cn1c2ccccc2c2ccccc21 (centres undefined) — higher, -6.19%
- CCOC(=O)C1CCCN(S(=O)(=O)c2ccc(Br)c(OC)c2)C1 (centres undefined) — higher, 2.54%
- Cc1cc(C)nc(N2CCCC(C(=O)Nc3ccc4nc(C)c(C)nc4c3)C2)n1 (centres undefined) — lower, -12.8%
- Nc1nnc(SCc2ccc3c(c2)OCO3)s1 — higher, -5.33%
- O=C(c1cn(-c2ccccc2)nc1-c1cccnc1)N1CCCCC1 — higher, -8.46%
- Cc1cccc(-n2nc3c(c2NC(=O)c2ccco2)CSC3)c1C — higher, -5.76%
- O=[N+]([O-])c1nn(-c2cccc(Cl)c2)n(O)c1=NCc1cccnc1 — lower, -14.4%
- Cc1nc(N2CCN(c3ccccc3)CC2)nc2c1C(=O)CC(C)C2 (centres undefined) — higher, -11.1%
- Cc1ccccc1NC(=S)NC1CCN(Cc2ccccc2)CC1 — higher, -11.4%
- CCCCC1(CCCC)C(=O)NC(=Nc2cccc(C)c2)NC1=O — higher, 4.62%
- CCn1cc(C(=O)O)c(=O)c2cc(F)c(N3CCN(C(=S)NC(=O)c4ccccc4Cl)CC3)cc21 — higher, 37.6%
- O=C(Cn1cnc2scc(-c3ccccc3)c2c1=O)N1CCOCC1 — higher, -6.78%
- Cc1ccccc1-n1nc(-c2ccc(N)cc2)cc1N — higher, -2.22%
- N#CCOC(=O)c1sccc1-n1cccc1 — higher, -8.78%
- COc1ccc(/C=C(\NC(=O)/C=C/c2ccco2)C(=O)NCCc2nc3ccccc3[nH]2)cc1 — higher, 6.45%
- S=C(NCc1cccnc1)Nc1ccc(Cl)cc1 — higher, 8.22%
- O=[N+]([O-])c1ccc(Sc2nc3ccccc3o2)c([N+](=O)[O-])c1 — higher, 29.7%
- COc1ccc(-c2csc(NCc3ccco3)n2)cc1 — higher, 9.28%
- N#CC1=C(N)SC(N)=C(C#N)C1c1ccc([N+](=O)[O-])cc1 — higher, -7%
- COc1cccc2c(=O)c3c(cnn3C)n(C)c12 — higher, 1.4%
- COc1ccc(-c2cc(C(=O)O)[nH]n2)cc1OC — higher, 6.16%
- Cn1c(-c2ccc(N)cc2)nc2ccccc21 — lower, -15.1%
- CCC(=O)NC1=C(NC(C)c2ccccc2)C(=O)c2ccccc2C1=O (centres undefined) — higher, 2.8%
- COC(=O)c1sc2ccccc2c1-n1cccc1C(=O)C(=O)Nc1ccc(Cl)cc1 — higher, -6.16%
- Cn1c(=O)n(CC(=O)Nc2ccccc2)c2ccccc21 — higher, -5.81%
- COc1ccc(C(=O)Nc2cc(C)ccc2NC(=O)COc2ccccc2)cc1 — higher, -7.99%
- CCN(Cc1ccccc1)C(=O)CN1C(=S)NC(C)(C)CC1C (centres undefined) — lower, -16.8%
- CCOC(=O)Cn1nnnc1C(C(C)C)N(Cc1cccs1)Cc1cc2cc(C)ccc2[nH]c1=O (centres undefined) — lower, -14.5%
- CCN(CC)C(=O)CP(=O)(c1ccccc1)c1ccccc1 — lower, -24.6%
- Cc1cc(C2=NNC(=NC3CC3)SC2)c(C)n1-c1ccccc1 — lower, -27.7%
- Nc1cc(N)nc(SCC(=O)Nc2ccc3c(c2)OCCCO3)n1 — higher, -1.56%
- COc1ccc(C(=O)N2CCN(C(=O)c3ccco3)CC2)cc1OC — higher, -6.92%
- CCOC(=O)c1sc2nccc(N(C)C)c2c1N=CNOCc1c(F)cccc1Cl — higher, 4.36%
- O=C(CSc1nnc(-c2cccs2)n1-c1ccccc1)NCc1ccc2c(c1)OCO2 — lower, -12.3%
- COc1cccc(-c2nnc(SCC(=O)Nc3ccc(OC)c(OC)c3)n2N)c1 — higher, -7.18%
- CCCc1cc(-c2nc(N)ncc2-c2ccc3c(c2)OCCCO3)c(O)cc1OC — the same, -11.7%
- CCC(CC)C(=O)Nc1cccc(C(=O)N2CCCC2)c1 — higher, 1.33%
- CCOC(=O)c1[nH]c2ccccc2c1NC(=O)NC1CCCCC1 — higher, 0.89%
- CCOC(=O)CCCNC(=O)COC(=O)CCC(=O)c1ccc(F)cc1 — higher, 16.4%
- Cn1c(-c2ccc3nc(N)sc3c2)nc2cc(N)ccc21 — lower, -13.2%
- CCOC(=O)COc1ccccc1/C=C\[N+](=O)[O-] — higher, 20.1%
- COc1cc(C=O)ccc1OCCCOc1ccccc1[N+](=O)[O-] — higher, -2.16%
- COc1ccc([N+](=O)[O-])cc1NC(=O)C(C)OC(=O)c1ccccc1C(=O)c1ccc(Cl)cc1 (centres undefined) — lower, -21.5%
- Cc1ccc(S(=O)(=O)N2CCCC2C(=O)OCc2ccco2)cc1 (centres undefined) — higher, 16%
- Cc1nc2c(C(=O)NCCC(C)C)c[nH]n2c(=O)c1Cc1ccccc1F — higher, 1.09%
